The results in this text go back to PubChem BioAssay (Tox21).

Records with an inconclusive call do not appear. A number with no mark means an inactive call. Calls of active or inactive are those of the source. The call rests on the fitted dose curve; in most records, active means well fitted activation curve with a large enough effect in the signal ratio in the repeat runs (not every such curve was filed as active); inconclusive means weak or mixed curves, or effect the other way; inactive means no such curve, though single readings can be large or run the other way; the % refers to the signal ratio.
On the % scale 0 is the no-effect control and ±100 the full control effect.

Peroxisome proliferator-activated receptor gamma (Homo sapiens), sequence (P37231 whole entry, looked up): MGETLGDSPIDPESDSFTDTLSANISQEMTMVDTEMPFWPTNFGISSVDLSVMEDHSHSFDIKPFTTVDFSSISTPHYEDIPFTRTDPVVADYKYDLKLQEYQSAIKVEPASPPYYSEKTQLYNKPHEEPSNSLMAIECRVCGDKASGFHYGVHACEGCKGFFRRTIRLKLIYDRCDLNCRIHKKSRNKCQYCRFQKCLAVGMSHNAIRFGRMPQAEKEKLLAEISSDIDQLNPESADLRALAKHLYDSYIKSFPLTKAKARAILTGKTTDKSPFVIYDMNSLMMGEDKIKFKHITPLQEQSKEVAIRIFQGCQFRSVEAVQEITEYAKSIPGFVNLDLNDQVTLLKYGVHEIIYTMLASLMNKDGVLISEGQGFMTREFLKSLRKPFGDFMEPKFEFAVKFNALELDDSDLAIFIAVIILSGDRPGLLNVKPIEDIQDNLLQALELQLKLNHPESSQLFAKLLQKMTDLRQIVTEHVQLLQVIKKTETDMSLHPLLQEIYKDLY

This assay deals with Peroxisome proliferator-activated receptor gamma (Homo sapiens) (UniProt P37231). Briefly: qHTS assay to identify small molecule agonists of the peroxisome proliferator-activated receptor gamma (PPARg) signaling pathway (AID 743094). To be noted: HEK293H PPARg-UAS-bla, beta-lactamase FRET ratio, 17 h; series mostly up to 57 µM; activation: at the top concentration. The text has this:
U.S. Tox21 Program National Center for Advancing Translational Sciences [NCATS] NIH Chemical Genomics Center [NCGC] U.S. Environmental Protection Agency [EPA] National Institutes of Environmental Health Sciences [NIEHS] National Toxicology Program [NTP] U.S. Food and Drug Administration [FDA] Tox21 Assay Overview: The peroxisome proliferator-activated receptors (PPARs) are lipid-activated transcription factors of the nuclear receptor superfamily with three distinct subtypes namely PPAR alpha, PPAR delta (also called PPAR beta) and PPAR gamma (PPARg). All these subtypes heterodimerize with Retinoid X receptor (RXR) and these heterodimers regulate transcription of various genes. PPAR-gamma receptor (glitazone receptor) is involved in the regulation of glucose and lipid metabolism. To identify the compounds that activate PPAR-gamma signaling, GeneBLAzer PPAR gamma UAS-bla HEK293H cell line (Invitrogen, Carlsbad, CA, USA) containing a beta-lactamase reporter gene under control of the control of an upstream activator sequence (UAS) stably integrated into HEK293H cells was used to screen Tox21 compound library.
Tox21 Assay Protocol Summary: PPARg-bla cells were dispensed at 3000 cells/6uL/well in 1536-well black wall/clear bottom plates using a Multidrop Combi (Thermo Fisher Scientific, Waltham, MA) dispenser. After the assay plates were incubated at 37C and 5% CO2 for 5 h, 23 nL of compounds dissolved in DMSO, positive controls or DMSO only was transferred to the assay plate by a Pintool station (Kalypsys, San Diego, CA). The assay plates were incubated at 37C for 17 h. After 1 uL of LiveBLAzerTM B/G FRET substrate was added using a Bioraptr Flying Reagent Dispenser (FRD) workstation (Beckman Coulter, Indianapolis, IN, USA), the plates were incubated at room temperature for 1 h, and fluorescence intensity was measured by an Envision plate reader (PerkinElmer, Shelton, CT).
In general terms: In qHTS, concentration-response curves come from the screen itself.
For the compound `CC1=C2[C@@H]([C@H](C)CC[C@H]2/C=C(\C)C(=O)O)[C@H](O)C1`, the “activation” value was -1.1%.
As to `CSCC[C@H](NC(=O)[C@H](Cc1c[nH]c2ccccc12)NC(=O)CCNC(=O)OC(C)(C)C)C(=O)N[C@@H](CC(=O)O)C(=O)N[C@@H](Cc1ccccc1)C(N)=O`, the “activation” value is 1.16%.
`Cc1cn([C@H]2C[C@H](F)[C@@H](CO)O2)c(=O)[nH]c1=O`: the “activation” value was -0.839%.
For the compound `O=C(O)CNC(=O)c1ccccc1I`, the “activation” value was 2.02%.
Regarding `CC(C)c1ccc(C#N)cc1`, the “activation” value is 0.254%.
With `Oc1ccc2c(c1)Cc1ccccc1-2`, the “activation” value was -0.0941%.
Turning to `COC(CC(C)CCCC(C)(C)O)OC` (stereo not given), the “activation” value is -2.68%.
For the compound `COc1cc(NC(C)CCCN)c2ncccc2c1` (stereo not given), the “activation” value was -1.18% [at 26.2 µM].
With `O=C(O)CN1C(=O)c2cccc3cccc(c23)C1=O`, the “activation” value was -1.37%.
`CNC1CCCN(c2c(F)cc3c(=O)c(C(=O)O)cn(C4CC4)c3c2OC)C1` (stereo not given): the “activation” value is 1.35%.
On to `C[C@@H]1C[C@H]2[C@@H]3CCC4=CC(=O)C=C[C@]4(C)[C@@]3(F)[C@@H](O)C[C@]2(C)[C@@]1(O)C(=O)COP(=O)(O)O`, for which the result was inactive.
Consider `CCOCCC(=O)OCC`, for which the “activation” value is 0.128% [at 78.9 µM].
Turning to `O=C(O)CO`, the “activation” value was 0.678%.
As to `CC(CN(CCN(CC(C)OCCO)CC(C)OCCO)CC(C)OCCO)OCCO` (stereo not given), the “activation” value was -7.67% [at 78.9 µM].
`CC(=O)C(C)=O`: the “activation” value is 3.3% [at 78.9 µM].
Turning to `O=C(O)CCC(=O)c1ccc(-c2ccccc2)cc1`, the “activation” value is 0.891% [at 26.2 µM].
`CC(C)N=C=NC(C)C`: the “activation” value is -1.76%.
For the compound `CN=C(N)NC(=O)Nc1c(C)cccc1C`, the “activation” value is -5.12%.
On to `CC(C)(C)CCCCCCOC(=O)c1ccccc1C(=O)OCCCCCCC(C)(C)C`, for which the “activation” value is 0.28%.
`CC[C@H]1OC(=O)[C@H](C)[C@@H](O[C@H]2C[C@@](C)(OC)[C@@H](O)[C@H](C)O2)[C@H](C)[C@@H](O[C@@H]2O[C@H](C)C[C@H](N(C)C)[C@H]2O)[C@](C)(O)C[C@@H](C)CN(C)[C@H](C)[C@@H](O)[C@]1(C)O`: the outcome was inactive.
In the case of `NC(=O)CCCCC(N)=O`, the “activation” value is 2.89% [at 78.9 µM].
As for `CC(C)(C)C(O)/C=C/c1ccc2c(c1)OCO2` (stereo not given), the “activation” value was 2.6%.
For `COC1CCC=CO1` (stereo not given), the “activation” value is 5.91% [at 78.9 µM].
On to `ClC1=C(Cl)C1(Cl)Cl`, for which the “activation” value was 6.49% [at 78.9 µM].
On the same count and under the same terms, the result for `COC(=O)CC(C(C)=O)C(=O)OC` (stereo not given) reads 5.94%; that for `Cc1cc([N+](=O)[O-])ccc1N`, -6.78%.
Regarding `O=C(Oc1ccccc1)c1ccc2ccccc2c1O`, the “activation” value is 8.67%.
Turning to `CCCCCCCCCCCCCOS(=O)(=O)O`, the “activation” value was 5.61%.
For the compound `CC(C)COC(=O)COc1cc(Cl)c(Cl)cc1Cl`, the “activation” value is 3.41%.
As to `O=C(O)CCS`, the “activation” value was -0.613% [at 78.9 µM].
Regarding `Nc1ccc(N=Nc2ccc(N)cc2)cc1`, the “activation” value was -13.3%.
Take `CCCC(=O)OC(=O)CCC`: the “activation” value is 4.41% [at 78.9 µM].
Regarding `CC(=O)Oc1cccc(O)c1`, the “activation” value was -2.44%.
Still for that read-out and setting: under `CC(C)C(=O)OCCOc1ccccc1` stands -3.65%; under `O=C(CCS)OCC(COC(=O)CCS)(COC(=O)CCS)COC(=O)CCS`, -2.59%; under `Cc1cc(CCC(=O)OCCOCCOCCOC(=O)CCc2cc(C)c(O)c(C(C)(C)C)c2)cc(C(C)(C)C)c1O`, -1.3%.
For the compound `O=C1CC[C@@H](C(=O)O)N1`, the “activation” value was -0.217%.
With `CC[C@H]1OC(=O)[C@H](C)[C@@H](O[C@H]2C[C@@](C)(OC)[C@@H](O)[C@H](C)O2)[C@H](C)[C@@H](O[C@@H]2O[C@H](C)C[C@H](N(C)C)[C@H]2O)[C@](C)(O)C[C@@H](C)C(=O)[C@H](C)[C@@H](O)[C@]1(C)O`, the result was inactive.
As to `Cc1cccc2sc(N)nc12`, the “activation” value was -5.02% [at 78.9 µM].
Regarding `CC1CCCC(=O)C1=O` (stereo not given), the “activation” value was 0.101%.
